Activity calls are given as the source filed them. The calls were made as follows: active = hit-call score of the fitted dose curve at least 0.9, where 1 is the maximum; inactive = score below 0.9.
Key:
[1] = ATG_GLI_CIS: Attagene CIS-FACTORIAL HepG2 Assay for human Zinc Finger Protein GLI1 (AID 2282945); settings: HepG2, Attagene cis-factorial reporter mRNA, GLI element; actives raise or lower the signal
Procedure, shortened: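 Bidirectional curve fits relative to DMSO, using reporter mRNA levels from RT-PCR plus capillary electrophoresis. Cells were HepG2 transiently carrying cis-regulated reporter constructs, harvested 24 h after dosing.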

[2] = ATG_ISRE_CIS: Attagene CIS-FACTORIAL HepG2 Assay for human Interferon Regulatory Factor 1 (IRF1) binding to an Interferon-Stimulated Response Element (ISRE) (AID 2282948); settings: HepG2 ISRE cis-reporter (Attagene), mRNA transcription readout; actives raise or lower the signal
Procedure, shortened: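 HepG2 cells transiently transfected with multiplexed cis-promoter reporter units; after 24 h compound exposure, reporter mRNA quantified by RT-PCR, FAM labelling, HpaI digestion and capillary electrophoresis. Bidirectional fit versus DMSO baseline.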

[3] = ATG_M_32_CIS: Attagene CIS-FACTORIAL HepG2 Assay for M32 Transcription Factor (Internal Marker) (AID 2282949); settings: HepG2 Attagene cis-factorial M32 reporter, mRNA; actives raise or lower the signal;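 also: background control marker of the multiplexed CIS panel rather than a real target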
Procedure, shortened: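 Following 24 h chemical exposure of HepG2 cells transiently expressing cis-promoter reporter constructs, reporter transcript levels were determined by RT-PCR with fluorescent labelling and capillary electrophoresis, then fitted bidirectionally against DMSO.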

[4] = ATG_M_06_CIS: Attagene CIS-FACTORIAL HepG2 Assay for M06 Transcription Factor (Internal Marker) (AID 2282950); settings: HepG2 Attagene CIS-FACTORIAL M06 internal marker reporter; actives raise or lower the signal
Procedure, shortened: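 One of many multiplexed endpoints: HepG2 reporter mRNA after 24 h dosing, detected by RT-PCR and capillary electrophoresis fluorescence; gain or loss of signal analysed against DMSO.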

[5] = molecular target: Hepatocyte nuclear factor 6 (Homo sapiens) (UniProt Q9UBC0); test: ATG_HNF6_CIS: Attagene CIS-FACTORIAL HepG2 Assay for human Hepatocyte Nuclear Factor 6 (HNF6) (AID 2282952); settings: HepG2 Attagene cis-factorial HNF6 reporter transcription; actives raise or lower the signal
Procedure, shortened: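 HepG2 cells transiently transfected with cis-element-driven multiplexed reporter units measuring endogenous transcription factor activity. After 24 h exposure, reporter mRNA quantified by RT-PCR, FAM-labelled fragments and capillary electrophoresis; bidirectional fitting versus DMSO.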

[6] = molecular target: Heat shock factor protein 1 (Homo sapiens) (UniProt Q00613); test: ATG_HSE_CIS: Attagene CIS-FACTORIAL HepG2 Assay for human Heat Shock Transcription Factor 1 (HSE) (AID 2282953); settings: HepG2 HSE cis-reporter, Attagene RNA transcription; actives raise or lower the signal
Procedure, shortened: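 Using HepG2 with transfected cis-driven reporter constructs, compound effects on endogenous factor activity are scored as reporter mRNA change at 24 h. Detection: RT-PCR, HpaI digestion, capillary electrophoresis; bidirectional fitting to DMSO.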

[7] = ATG_MRE_CIS: Attagene CIS-FACTORIAL HepG2 Assay for human Metal Responsive Element (MRE) (AID 2282954); settings: HepG2 MRE cis-reporter transcription, Attagene multiplex; actives raise or lower the signal
Procedure, shortened: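 After a 24 h chemical exposure, transiently transfected HepG2 cells yield RNA whose reporter sequences are amplified, FAM-labelled and sized by capillary electrophoresis. Curves are fitted bidirectionally relative to DMSO.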

[8] = ATG_PBREM_CIS: Attagene CIS-FACTORIAL HepG2 Assay for human Phenobarbital-responsive Enhancer Module (PBREM) (AID 2282955); settings: HepG2 PBREM cis-reporter, Attagene multiplexed transcription; actives raise or lower the signal
Procedure, shortened: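 HepG2 cells transiently transfected with multiple cis-regulated reporter transcription units; endogenous factor activity at the PBREM element measured as reporter mRNA 24 h after dosing, via RT-PCR and capillary electrophoresis of fluorescent fragments; bidirectional fitting versus DMSO.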

[9] = molecular target: Paired box protein Pax-6 (Homo sapiens) (UniProt P26367); test: ATG_Pax6_CIS: Attagene CIS-FACTORIAL HepG2 Assay for human Paired Box 6 (PAX6) (AID 2282956); settings: HepG2 CIS-FACTORIAL PAX6 reporter transcription, RNA readout; actives raise or lower the signal
Procedure, shortened: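 HepG2 cells transiently transfected with multiplexed cis-promoter reporter units (endogenous TF activity) were dosed for 24 h. Reporter mRNA was quantified by RT-PCR, 6-FAM labeling, HpaI digestion and capillary electrophoresis; bidirectional fitting versus DMSO baseline.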

[10] = ATG_PXRE_CIS: Attagene CIS-FACTORIAL HepG2 Assay for human Pregnane X Receptor Element (PXRE) (AID 2282957); settings: HepG2 Attagene CIS-FACTORIAL PXRE reporter, mRNA; actives raise or lower the signal
Procedure, shortened: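 HepG2 cells transiently transfected with cis-element-driven multiplexed reporter units; after 24 h chemical exposure, reporter mRNA measured by RT-PCR, 6-FAM labelling, HpaI digestion and capillary electrophoresis. Bidirectional fitting relative to DMSO.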

[11] = ATG_RORE_CIS: Attagene CIS-FACTORIAL HepG2 Assay for human RAR-related Orphan Receptor Element (RORE) (AID 2282959); settings: HepG2 Attagene cis-factorial RORE reporter, mRNA; actives raise or lower the signal
Procedure, shortened: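 HepG2 cells transiently transfected with multiple cis-element reporter transcription units, exposed to chemical for 24 h. Reporter mRNA quantified by RT-PCR, 6-FAM primer-extension labeling, HpaI digestion and capillary electrophoresis; bidirectional fit versus DMSO baseline.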

[12] = ATG_Sox_CIS: Attagene CIS-FACTORIAL HepG2 Assay for human SRY-box transcription factor (SOX) (AID 2282960); settings: HepG2 Attagene cis-factorial SOX reporter, mRNA; actives raise or lower the signal
Procedure, shortened: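 HepG2 cells transiently transfected with cis-element-driven multiple reporter transcription units, dosed 24 h; reporter mRNA measured by RT-PCR, FAM labelling, HpaI digestion and capillary electrophoresis. Bidirectional fit versus DMSO baseline.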

[13] = molecular target: Transcription factor Sp1 (Homo sapiens) (UniProt P08047); test: ATG_Sp1_CIS: Attagene CIS-FACTORIAL HepG2 Assay for human Specificity Protein 1 (Sp1) (AID 2282961); settings: HepG2 Sp1 cis-reporter transcription, actives raise or lower the signal
Procedure, shortened: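 HepG2 cells transiently transfected with multiple reporter transcription units driven by cis-regulatory elements; Sp1-responsive reporter mRNA measured 24 h after dosing by RT-PCR and capillary electrophoresis fluorescence, fitted bidirectionally against DMSO baseline.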

[14] = ATG_SREBP_CIS: Attagene CIS-FACTORIAL HepG2 Assay for human Sterol Regulatory Element Binding (SREBP) (AID 2282962); settings: HepG2 Attagene cis-factorial SREBP reporter, mRNA; actives raise or lower the signal
Procedure, shortened: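 HepG2 cells transiently transfected with multiplexed cis-element reporter units report endogenous transcription factor activity. After 24 h of chemical exposure, reporter mRNA was quantified by RT-PCR, 6-FAM labelling, HpaI digestion and capillary electrophoresis; bidirectional fits used DMSO as baseline.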

[15] = ATG_TA_CIS: Attagene CIS-FACTORIAL HepG2 Assay for human TA Basal Promoter (AID 2282964); settings: HepG2 Attagene CIS-factorial TA basal promoter reporter; actives raise or lower the signal
Procedure, shortened: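 Transient MRTU transfection of HepG2 preceded 24 h compound exposure. Reporter mRNA levels were then read by RT-PCR with capillary electrophoresis, and this background-control endpoint was fitted bidirectionally to DMSO.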

[16] = molecular target: Hypoxia-inducible factor 1-alpha (Homo sapiens) (UniProt Q16665); test: ATG_HIF1a_CIS: Attagene CIS-FACTORIAL HepG2 Assay for human Hypoxia Inducible Factor 1 (HIF1A) (AID 2282951); settings: HepG2 Attagene cis-factorial HIF1a reporter transcription; actives raise or lower the signal
Procedure, shortened: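 HepG2 cells transiently transfected with multiplexed cis-promoter reporter units; reporter mRNA read 24 h after dosing by RT-PCR, 6-FAM primer-extension labelling, HpaI digestion and capillary electrophoresis. Bidirectional fit versus DMSO baseline.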

[17] = molecular target: Signal transducer and activator of transcription 3 (Homo sapiens) (UniProt P40763); test: ATG_STAT3_CIS: Attagene CIS-FACTORIAL HepG2 Assay for human Signal Transducer and Activator of Transcription 3 (STAT3) (AID 2282963); settings: HepG2, Attagene cis-factorial STAT3 reporter transcription; actives raise or lower the signal
Procedure, shortened: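 After a 24 h compound incubation, total RNA from MRTU-transfected HepG2 cells was converted to cDNA and reporter sequences PCR-amplified, labelled and profiled by capillary electrophoresis. Gain and loss of signal were referenced to DMSO.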

[18] = ATG_PPRE_CIS: Attagene CIS-FACTORIAL HepG2 Assay for human Peroxisome Proliferator-activated Response Element (PPRE) (AID 2282958); settings: HepG2 PPRE cis-element reporter, Attagene transcription factor profiling; actives raise or lower the signal
Procedure, shortened: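 HepG2 cells transiently transfected with multiplexed cis-element reporter units measure endogenous transcription factor activity. After 24 h compound exposure, reporter mRNA is quantified by RT-PCR, 6-FAM labeling, HpaI digestion and capillary electrophoresis; bidirectional fits are made against DMSO baseline.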

Measured: AC50

Chain of Heat shock factor protein 1 (Homo sapiens) (Q00613 whole entry, looked up): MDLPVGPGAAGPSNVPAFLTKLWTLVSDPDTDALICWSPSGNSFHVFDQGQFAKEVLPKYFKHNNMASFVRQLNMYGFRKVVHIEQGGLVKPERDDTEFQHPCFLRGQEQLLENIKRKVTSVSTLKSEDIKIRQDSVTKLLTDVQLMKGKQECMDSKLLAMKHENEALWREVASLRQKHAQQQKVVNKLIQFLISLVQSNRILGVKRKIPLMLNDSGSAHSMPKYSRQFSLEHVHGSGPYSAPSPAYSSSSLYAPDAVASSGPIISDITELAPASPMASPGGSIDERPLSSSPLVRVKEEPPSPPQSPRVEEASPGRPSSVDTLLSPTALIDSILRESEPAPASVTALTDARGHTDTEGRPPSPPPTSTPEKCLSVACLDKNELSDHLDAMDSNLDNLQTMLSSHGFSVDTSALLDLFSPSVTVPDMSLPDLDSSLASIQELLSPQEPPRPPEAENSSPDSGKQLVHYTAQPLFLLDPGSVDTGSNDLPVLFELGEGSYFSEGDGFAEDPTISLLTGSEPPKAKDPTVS
Chain of Transcription factor Sp1 (Homo sapiens) (P08047 whole entry, looked up): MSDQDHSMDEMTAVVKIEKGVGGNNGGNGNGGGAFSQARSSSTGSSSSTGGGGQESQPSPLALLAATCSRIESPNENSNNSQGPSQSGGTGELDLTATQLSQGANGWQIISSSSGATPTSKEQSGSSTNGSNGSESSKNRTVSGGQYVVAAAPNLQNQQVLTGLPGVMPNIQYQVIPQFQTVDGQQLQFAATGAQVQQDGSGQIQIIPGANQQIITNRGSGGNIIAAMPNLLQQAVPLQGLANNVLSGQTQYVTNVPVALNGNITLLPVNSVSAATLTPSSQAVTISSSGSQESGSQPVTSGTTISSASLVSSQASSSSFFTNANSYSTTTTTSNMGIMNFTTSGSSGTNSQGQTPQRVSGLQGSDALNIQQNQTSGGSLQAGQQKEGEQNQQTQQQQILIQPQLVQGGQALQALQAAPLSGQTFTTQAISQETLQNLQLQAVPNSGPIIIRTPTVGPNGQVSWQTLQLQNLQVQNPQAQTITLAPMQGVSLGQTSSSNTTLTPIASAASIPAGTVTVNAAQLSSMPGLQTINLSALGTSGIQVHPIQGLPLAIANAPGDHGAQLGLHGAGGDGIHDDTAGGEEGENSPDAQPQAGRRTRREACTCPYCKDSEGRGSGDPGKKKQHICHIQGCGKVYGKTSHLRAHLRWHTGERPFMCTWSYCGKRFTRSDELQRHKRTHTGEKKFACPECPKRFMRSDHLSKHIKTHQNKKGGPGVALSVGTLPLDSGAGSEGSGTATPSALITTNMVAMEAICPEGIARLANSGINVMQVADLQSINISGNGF
Chain of Hepatocyte nuclear factor 6 (Homo sapiens) (Q9UBC0 whole entry, looked up, the tested form may be a part): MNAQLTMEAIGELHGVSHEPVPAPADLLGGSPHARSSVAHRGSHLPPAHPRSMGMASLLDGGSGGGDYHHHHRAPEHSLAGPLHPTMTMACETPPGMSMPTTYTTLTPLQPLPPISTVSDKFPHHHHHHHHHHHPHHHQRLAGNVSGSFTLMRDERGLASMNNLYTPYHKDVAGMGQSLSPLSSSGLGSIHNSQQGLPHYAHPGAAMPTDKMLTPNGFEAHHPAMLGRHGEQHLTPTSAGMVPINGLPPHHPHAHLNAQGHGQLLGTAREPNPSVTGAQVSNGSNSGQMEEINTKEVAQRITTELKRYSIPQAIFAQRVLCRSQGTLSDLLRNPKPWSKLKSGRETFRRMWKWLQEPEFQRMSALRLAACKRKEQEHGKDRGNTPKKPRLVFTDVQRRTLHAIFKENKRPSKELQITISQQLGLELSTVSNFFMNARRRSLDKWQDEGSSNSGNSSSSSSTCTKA
Chain of Hypoxia-inducible factor 1-alpha (Homo sapiens) (Q16665 whole entry, looked up): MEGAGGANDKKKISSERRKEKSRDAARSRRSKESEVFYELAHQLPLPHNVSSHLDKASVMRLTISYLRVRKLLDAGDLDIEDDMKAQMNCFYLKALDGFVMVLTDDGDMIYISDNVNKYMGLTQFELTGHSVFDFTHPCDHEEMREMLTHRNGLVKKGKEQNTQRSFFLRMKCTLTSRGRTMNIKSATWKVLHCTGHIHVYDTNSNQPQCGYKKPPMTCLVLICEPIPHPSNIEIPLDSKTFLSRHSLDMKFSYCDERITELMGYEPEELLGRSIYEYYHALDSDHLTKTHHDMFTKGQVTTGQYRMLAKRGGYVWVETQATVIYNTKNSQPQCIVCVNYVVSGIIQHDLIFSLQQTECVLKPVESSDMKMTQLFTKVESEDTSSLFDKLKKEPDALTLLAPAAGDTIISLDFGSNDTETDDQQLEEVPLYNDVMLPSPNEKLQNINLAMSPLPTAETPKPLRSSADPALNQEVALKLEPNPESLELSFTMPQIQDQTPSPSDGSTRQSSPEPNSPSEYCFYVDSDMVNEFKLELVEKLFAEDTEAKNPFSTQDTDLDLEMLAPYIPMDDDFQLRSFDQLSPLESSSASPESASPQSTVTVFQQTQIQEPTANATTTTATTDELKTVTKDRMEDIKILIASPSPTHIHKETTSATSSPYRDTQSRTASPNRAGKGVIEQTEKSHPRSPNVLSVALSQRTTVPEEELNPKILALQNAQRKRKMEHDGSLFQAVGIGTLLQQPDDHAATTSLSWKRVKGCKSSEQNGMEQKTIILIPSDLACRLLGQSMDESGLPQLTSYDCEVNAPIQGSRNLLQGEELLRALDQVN
Chain of Signal transducer and activator of transcription 3 (Homo sapiens) (P40763 whole entry, looked up): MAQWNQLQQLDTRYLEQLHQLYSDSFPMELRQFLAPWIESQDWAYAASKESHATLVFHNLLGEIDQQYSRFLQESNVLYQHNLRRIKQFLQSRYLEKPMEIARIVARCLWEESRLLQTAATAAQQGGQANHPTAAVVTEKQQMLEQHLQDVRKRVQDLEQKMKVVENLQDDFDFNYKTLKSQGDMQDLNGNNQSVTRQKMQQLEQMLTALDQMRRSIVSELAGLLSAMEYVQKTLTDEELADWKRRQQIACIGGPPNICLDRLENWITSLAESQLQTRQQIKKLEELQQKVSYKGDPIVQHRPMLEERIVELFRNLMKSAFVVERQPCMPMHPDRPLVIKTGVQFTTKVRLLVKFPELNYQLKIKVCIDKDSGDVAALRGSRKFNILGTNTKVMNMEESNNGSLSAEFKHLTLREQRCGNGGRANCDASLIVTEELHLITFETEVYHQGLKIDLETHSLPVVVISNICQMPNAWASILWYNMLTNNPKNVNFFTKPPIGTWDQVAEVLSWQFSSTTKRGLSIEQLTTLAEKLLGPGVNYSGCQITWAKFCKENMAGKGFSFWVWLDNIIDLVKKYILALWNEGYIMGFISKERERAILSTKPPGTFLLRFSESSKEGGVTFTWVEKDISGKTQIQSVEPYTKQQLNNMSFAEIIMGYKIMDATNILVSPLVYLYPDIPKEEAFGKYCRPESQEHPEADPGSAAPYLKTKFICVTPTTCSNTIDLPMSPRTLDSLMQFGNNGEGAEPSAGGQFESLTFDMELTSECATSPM
Chain of Paired box protein Pax-6 (Homo sapiens) (P26367 whole entry, looked up): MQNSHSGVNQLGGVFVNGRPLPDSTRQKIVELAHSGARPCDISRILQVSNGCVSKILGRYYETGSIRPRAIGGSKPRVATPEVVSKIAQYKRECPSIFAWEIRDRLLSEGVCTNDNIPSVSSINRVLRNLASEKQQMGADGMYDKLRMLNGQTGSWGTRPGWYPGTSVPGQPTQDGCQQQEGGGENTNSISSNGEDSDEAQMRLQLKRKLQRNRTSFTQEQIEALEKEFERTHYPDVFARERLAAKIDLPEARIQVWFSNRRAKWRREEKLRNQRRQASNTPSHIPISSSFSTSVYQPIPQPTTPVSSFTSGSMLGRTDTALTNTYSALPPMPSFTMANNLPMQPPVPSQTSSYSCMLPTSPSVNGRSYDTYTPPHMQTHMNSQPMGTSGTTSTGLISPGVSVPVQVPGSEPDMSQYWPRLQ

C=C1CC/C=C(\C)CC[C@@H]2[C@@H]1CC2(C)C
active: [10] 26.6 µM
not listed: [16] | [17] | [18]
inactive: all other assays above

O=C(O)c1ccco1
not listed: [8] | [11] | [12] | [17] | [18]
inactive: all other assays above

CCC(C)(C)C1CCC(=O)CC1
active: [10] 5.24 µM
not listed: [8] | [14] | [16] | [18]
inactive: all other assays above

CCOC(=O)C=Cc1ccccc1
active: [10] 27.8 µM
not listed: [6]
inactive: all other assays above

COc1cc(OC)c2ccc(=O)oc2c1
not listed: [12] | [16]
inactive: all other assays above

Nc1ccn([C@H]2CC[C@@H](CO)O2)c(=O)n1
not listed: [8] | [16]
inactive: all other assays above

CC(=O)CC(C)(C)C1CCCCC1
active: [10] 30.7 µM
not listed: [16]
inactive: all other assays above

CC(=O)OC(C)(C)C
not listed: [8] | [12] | [16]
inactive: all other assays above

CCOC(=O)CCCCCCCCC(=O)OCC
not listed: [16] | [18]
inactive: all other assays above

CC(=O)Nc1cc(S(=O)(=O)O)cc2cc(S(=O)(=O)O)c(N=Nc3ccccc3)c(O)c12
not listed: [16] | [18]
inactive: all other assays above

OCC=Cc1ccccc1
active: [10] 33.1 µM
not listed: [8] | [11] | [18]
inactive: all other assays above

CCn1cc(C(=O)O)c(=O)c2ccc(C)nc21
not listed: [5] | [8] | [12] | [16]
inactive: all other assays above

CC(C)CCCC(C)(C)O
not listed: [6] | [12] | [18]
inactive: all other assays above

Source: PubChem BioAssay (EPA / NIEHS)
